Data: PubChem BioAssay (NCATS)
Records with an inconclusive call do not appear. Values without a mark were called inactive. The source made the active and inactive calls. Calls follow the shape of the dose curve; as a rule, active = well fitted curve in the direction sought with a large enough effect; inconclusive = small, poorly fitted or top-dose-only effect, or another doubt; inactive = no such curve, though single readings can be large; an effect the other way counts as inactive or inconclusive.

experiment: NS1 protein of Zika virus - qHTS assay to identify small molecule inhibitors in human HEK 293 cells (AID 1347053); conditions: HEK293 ZIKV MR766 infection, NS1 TR-FRET, 24 h; series mostly up to 46.1 µM; activity change, negative = inhibition: at the top concentration; also: nearly all actives have a fitted effect of over 55% in size;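 as to activity change, negative = inhibition: plate controls were infected untreated cells for no effect and uninfected cells for full effect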
Procedure, shortened: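 In this cell-based screen, HEK 293 cultures received compound for one hour before Zika MR766 at MOI = 0.5. NS1 was quantified 24 hours later by TR-FRET, normalized to virus-free wells and infected wells.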
Potency is read from the fitted curve at half-maximal effect.

Compound | activity change, negative = inhibition | Potency
O=C(Nc1cc2cc[nH]c2cn1)c1ccccc1 | 0.542% | –
c1cncc(CN2CCC(n3ncc4c(N5CCOCC5)nc(-c5ccc6[nH]ccc6c5)nc43)CC2)c1 | – | 14.8 µM (active)
C[C@H](NCc1ccc(OCc2cccc(F)c2)cc1)C(N)=O | – | 23.5 µM (active)
CC(C)[C@H](CO)Nc1nc(Nc2cccc(Cl)c2)c2ncn(C(C)C)c2n1 | – | 23.5 µM (active)
CC(=CC(=O)Nc1ccccc1C(=O)O)c1ccc2ccccc2c1 | – | 14.8 µM (active)
CC(C)(O)Cn1c(NC(=O)c2ccc(-c3cn[nH]c3)s2)nc2cc(CN3CCOCC3)ccc21 | – | 5.26 µM (active)
Oc1cc(-c2nc(-c3ccccc3)[nH]c2-c2ccncc2)ccc1Cl | – | 37.2 µM (active)
COc1cc(C(C)C)c(Oc2cnc(NC(CO)CO)nc2N)cc1I | 11.4% | –
Cc1cnc(NC(=O)Nc2cc(Br)c(C)cc2OC[C@@H]2CNCCO2)cn1 | – | 6.62 µM (active)
CC1=C(C(=O)Nc2cc3cn[nH]c3cc2F)C(c2ccc(Cl)cc2F)N=C(c2ccnc(Cl)c2)N1 (stereo not drawn) | -13.7% | –
COc1cc(O)c2c(c1)C1OC1C[C@H](O)[C@H](O)C(=O)C=CC[C@H](C)OC2=O (stereo partly drawn) | – | 11.8 µM (active)
Cn1cc(C2=C(c3c4n(c5ccccc35)CCC(CN)C4)C(=O)NC2=O)c2ccccc21 (stereo not drawn) | – | 13.2 µM (active)
C[N+](C)([O-])CCNc1ccc(NCC[N+](C)(C)[O-])c2c1C(=O)c1c(O)ccc(O)c1C2=O | 0.59% | –
Oc1ccc(-c2ccc(-c3cc(Nc4cccc(CNC5CC5)c4)n[nH]3)cc2)c(O)c1 | – | 1.18 µM (active)
Cn1cc(C[C@@H](N)C(=O)O)c2ccccc21 | 0.546% [at 20.1 µM] | –

experiment: qHTS of pediatric cancer cell lines to identify multiple opportunities for drug repurposing: Primary screen for TC32 cells (AID 1347089); conditions: TC32 Ewing sarcoma viability, CellTiter-Glo luminescence, 48 h; series mostly up to 45.8 µM; activity change, negative = cytotoxic: at the top concentration; also: nearly all actives have a fitted effect of over 60% in size; as to activity change, negative = cytotoxic: % is scaled to controls: 0 for no effect and ±100 for the full control effect
Procedure, shortened: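 A viability screen of TC32 cells was run over 48 h, with primary MIPE doses spanning 0.78 nM–46 µM and NPC doses 0.59 nM–46 µM. ATP luminescence (CellTiter-Glo) served as the read-out.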

Compound | activity change, negative = cytotoxic [%] | Potency
C=CC[C@@H]1C=C(C)C[C@H](C)C[C@H](OC)[C@H]2O[C@@](O)(C(=O)C(=O)N3CCCC[C@H]3C(=O)O[C@H](C(C)=C[C@@H]3CC[C@H](O)[C@H](OC)C3)[C@@H](C)[C@@H](O)CC1=O)[C@@H](C)C[C@@H]2OC | 8.96 | –
O=C(O)C=Cc1ccc(Cn2ccnc2)cc1 | 13.5 | –
C[C@H](NCc1ccc(OCc2cccc(F)c2)cc1)C(N)=O | – | 18.6 µM (active)
C=CCNC1=C2C[C@@H](C)C[C@H](OC)[C@@H](O)[C@@H](C)C=C(C)[C@H](OC(N)=O)[C@@H](OC)C=CC=C(C)C(=O)NC(=CC1=O)C2=O | – | 1.17 µM (active)
CCCCCCCCCCCC(CC1OC(=O)C1CCCCCC)OC(=O)C(CC(C)C)NC=O (stereo not drawn) | 0.296 | –
N#Cc1cc(NC(=O)Nc2nnc(-c3ccncc3)s2)ccc1-c1cn[nH]c1 | 10.9 | –
CNC(=O)c1ccc(Nc2cc(Nc3ccccc3S(=O)(=O)C(C)C)c3cc[nH]c3n2)nc1 | – | 2.62 µM (active)
Cc1cncc2cccc(S(=O)(=O)N3CCCN(C(=O)CN)C[C@@H]3C)c12 | – | 10.4 µM (active)
COc1cc2c(cc1O)CCC1C2CC[C@@]2(C)C1CC[C@@H]2O (stereo partly drawn) | – | 18.6 µM (active)
CC(=CC(=O)Nc1ccccc1C(=O)O)c1ccc2ccccc2c1 | 6.89 | –
CC(C)(O)Cn1c(NC(=O)c2ccc(-c3cn[nH]c3)s2)nc2cc(CN3CCOCC3)ccc21 | – | 8.29 µM (active)
CC(C)c1cnn2c(NCc3ccccc3)cc(NCCCCCCN)nc12 | 0.486 | –
NC(=O)Nc1cc(-c2ccc(CN3CCOCC3)cc2)sc1C(N)=O | – | 0.523 µM (active)
CC(O)(C#Cc1ccc2c(c1)N(c1nc(N)ncc1Cl)CC2)c1nccs1 (stereo not drawn) | -2.31 | –
Oc1cc(-c2nc(-c3ccccc3)[nH]c2-c2ccncc2)ccc1Cl | 2.23 | –
COc1cc(C(C)C)c(Oc2cnc(NC(CO)CO)nc2N)cc1I | 9.21 | –
c1ccc(CNc2nc(NCc3ccccc3)c3ccccc3n2)cc1 | -0.919 | –
COc1ccc(Nc2nccc(NCCO)n2)cc1 | 2.13 | –
COc1cccc2c1C(=O)c1c(O)c3c(c(O)c1C2=O)C[C@@](O)(C(C)=O)C[C@H]3O[C@H]1C[C@H](N)[C@H](O)[C@H](C)O1 | – | 0.234 µM (active)
CCN(CC)CCCCNc1ncc2c(n1)N(C)C(=O)N(c1c(Cl)c(OC)cc(OC)c1Cl)C2 | – | 23.4 µM (active)
CC(=O)NC(CS)C(=O)O (stereo not drawn) | -0.392 | –
C[N+](C)([O-])CCNc1ccc(NCC[N+](C)(C)[O-])c2c1C(=O)c1c(O)ccc(O)c1C2=O | – | 5.23 µM (active)
C[C@H](CCC(=O)O)[C@H]1CC[C@H]2[C@@H]3[C@H](O)C[C@@H]4C[C@H](O)CC[C@]4(C)[C@@H]3CC[C@]12C | 5.29 | –
